TEAD-YAP block: TEAD-YAP interaction inhibition | HEK-TIYL cells, TEAD-Gal4/YAP UAS-luciferase luminescence | inhibition, % at 9.12 µM | 1.4% of 640,000 active | AID 1259422; in the data active means inhibition above about 32%;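 further: 0% = median of test compound wells and 100% = reference inhibitor wells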
FBW7 activator: activators of human E3 ligase FBW7; normalized activity (activation), % at 26.1 µM; 0.13% of 650,000 active; Q969H0; AlphaScreen FBW7–phospho-cyclin E peptide binding, activator screen; in the data active means normalized activity above about 1.9%;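 further: purified mutant Fbw7 with reduced substrate affinity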
MITF inh: inhibitors of human MITF; O75030; AlphaScreen MITF homodimerization, bead proximity signal; inhibition, % at 2.6 µM; 0.91% of 650,000 active; AID 1259374; in the data active means inhibition above about 50%;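 further: 0% = vehicle wells with protein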
GPR151 ag: activators of human GPR151; PathHunter beta-arrestin GPR151 cells, luminescence; 1% of 650,000 active; AID 1508602; Q8TDV0; activation, % at 11.2 µM; in the data active means activation above about 4.9%;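 further: 0% = median of compound wells and 100% = cells with positive control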
GPR151 confirm: confirmation of human GPR151 activators | shares compounds with GPR151 ag | GPR151 PathHunter beta-arrestin cells, luminescence, 90 min; % of EA-reagent control over plate median | activation, % at 11.2 µM | 6,700 tested, under 10 active | AID 1508609;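 active means mean percent activation across replicates above the confirmation screen cutoff of 4.91%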
GPR119 counter: GPR119 activation, counter-screen for GPR151 activators | shares compounds with GPR151 ag | GPR119 PathHunter beta-arrestin cells, luminescence, 90 min; 0 = compound-well median, 100 = enzyme-acceptor control | activation, % at 11.2 µM | 0.3% of 6,700 active;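 active means mean percent activation in the counterscreen above 29.09%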;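 further: counterscreen on off-target GPR119 to flag nonselective hits from the GPR151 activator screen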
Target sequence (Q8TDV5 whole entry, looked up): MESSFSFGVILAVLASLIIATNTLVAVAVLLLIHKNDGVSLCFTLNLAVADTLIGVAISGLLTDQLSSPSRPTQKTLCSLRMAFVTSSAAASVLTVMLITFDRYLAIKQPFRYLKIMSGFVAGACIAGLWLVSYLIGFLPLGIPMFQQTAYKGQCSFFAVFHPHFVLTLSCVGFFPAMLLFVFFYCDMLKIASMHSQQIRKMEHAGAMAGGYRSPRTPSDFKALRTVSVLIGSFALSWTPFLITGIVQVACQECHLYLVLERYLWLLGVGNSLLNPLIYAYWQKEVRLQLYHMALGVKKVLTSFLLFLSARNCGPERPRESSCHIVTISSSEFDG
Numbers without * were called inactive. This is a sample that favours compounds with a hit; in the whole collection about 3.5% have one here.

Cc1ccc(/C=C2\C(=O)NC(=O)N(Cc3ccccc3)C2=O)cc1 was read as TEAD-YAP block -7.1, FBW7 activator 0.2, MITF inh 17.4 and GPR151 ag 0.4.
CC1CCCN(S(=O)(=O)c2cccc(-c3cn4cccnc4n3)c2)C1 (stereo not drawn) was read as TEAD-YAP block -2.3, FBW7 activator 0.1, MITF inh 1.9, GPR151 ag 5.0*, GPR151 confirm 1.7 and GPR119 counter 2.4.
For Cn1c(=O)c(=O)n(C)c2cc(S(=O)(=O)N3CCN(C(=O)c4ccco4)CC3)ccc21 the results were TEAD-YAP block 0.8, FBW7 activator 0.3, MITF inh 6.0, GPR151 ag 15.3*, GPR151 confirm 0.7 and GPR119 counter -1.5.
CC1=NN(C(=O)C2c3ccccc3Oc3ccccc32)C(O)(C(F)(F)F)C1 (stereo not drawn) was read as TEAD-YAP block -1.2, FBW7 activator -0.2, MITF inh -6.4 and GPR151 ag 1.0.
For COc1ccc(CCn2c(=S)[nH]c3cc(C(=O)N4CCC(C(N)=O)CC4)ccc3c2=O)cc1OC the results were TEAD-YAP block -3.3, FBW7 activator 0.1, MITF inh 14.2, GPR151 ag 6.1*, GPR151 confirm -1.7 and GPR119 counter -3.6.
Screening NC(=O)c1ccc(Nc2nccc(-c3ccc(Cl)cc3)n2)cc1 returned TEAD-YAP block 23.2, FBW7 activator 0.0, MITF inh 8.0, GPR151 ag 5.6*, GPR151 confirm 0.2 and GPR119 counter 14.8.
For CCCCOc1ccccc1NC(=O)/C=C/c1ccc(-c2ccccc2)cc1 the results were TEAD-YAP block -7.7, FBW7 activator 0.0, MITF inh 2.2, GPR151 ag 5.3*, GPR151 confirm -0.8 and GPR119 counter 7.3.
Cc1[nH]c2ccccc2c1CCNC(=O)/C(=C/c1ccccc1)NC(=O)c1ccco1 was read as TEAD-YAP block 0.4, FBW7 activator 0.0, MITF inh 0.2, GPR151 ag 6.0*, GPR151 confirm 0.1 and GPR119 counter 10.4.
`Cc1ccccc1NC(=O)C(C)(C)N(Cc1ccco1)C(=O)C(C)Oc1cc(Cl)c(Cl)cc1Cl` (stereo not drawn) gave TEAD-YAP block -7.8, FBW7 activator 0.4, MITF inh 12.1, GPR151 ag 5.6*, GPR151 confirm 0.0 and GPR119 counter -7.5.
`CCOc1ccc(CN2CCC(C(=O)N3CCN(CC)CC3)CC2)cc1` gave TEAD-YAP block -1.6, FBW7 activator 0.2, MITF inh -6.9 and GPR151 ag -0.4.
`CCCCN(C)CCC(=O)Nc1ccccc1Cl` gave TEAD-YAP block -3.0, FBW7 activator -0.4, MITF inh -15.9 and GPR151 ag -0.6.
Cn1nnnc1SCC1=C(C(=O)O)N2C(=O)C(N)C2SC1 (stereo not drawn) was read as TEAD-YAP block 3.3, FBW7 activator 0.0, MITF inh 37.2 and GPR151 ag -1.4.
`O=C1N2CN(C(c3ccccc3)c3ccccc3)CN=C2SC1(CO)CO` gave TEAD-YAP block 4.6, FBW7 activator -0.2, MITF inh 17.2, GPR151 ag 7.7*, GPR151 confirm -0.8 and GPR119 counter -6.0.
Screening O=C(O)c1ccc(NC(=O)c2cccc(S(=O)(=O)Nc3cccc(F)c3)c2)cc1 returned TEAD-YAP block -0.1, FBW7 activator -0.1, MITF inh -2.7, GPR151 ag 8.7*, GPR151 confirm 0.1 and GPR119 counter 3.7.
For CCOC(=O)c1cc(C)sc1NC(=O)c1cc(-c2ccc(CC(C)C)cc2)nc2ccccc12 the results were TEAD-YAP block 2.9, FBW7 activator -0.2, MITF inh 0.2 and GPR151 ag 0.2.
`Cc1cc(OCCOCCNCCN)cc(C)c1Cl` gave TEAD-YAP block 6.2, FBW7 activator -0.2, MITF inh 29.7 and GPR151 ag -0.7.
`CCOC(=O)COc1cc(C)cc2oc(=O)cc(-c3ccccc3)c12` gave TEAD-YAP block 6.6, FBW7 activator 0.0, MITF inh 15.2, GPR151 ag 5.2*, GPR151 confirm -1.0 and GPR119 counter -12.8.
Screening CCNS(=O)(=O)c1ccc(NC(=O)c2ccc([N+](=O)[O-])cc2)cc1 returned TEAD-YAP block 1.4, FBW7 activator 0.1, MITF inh 24.1, GPR151 ag 5.1*, GPR151 confirm 0.2 and GPR119 counter 1.8.
O=C(c1ccncc1)N1CCN(CCc2ccccc2)CC1 was read as TEAD-YAP block 1.5, FBW7 activator 0.0, MITF inh 3.9 and GPR151 ag -0.5.
For CC(C)=NNC(=O)c1c(Cl)cc(Cl)nc1Cl the results were TEAD-YAP block -4.1, FBW7 activator -0.1, MITF inh 2.1 and GPR151 ag -0.2.
Screening Cc1cccc(NC(=O)/C=C/C(=O)O)c1 returned TEAD-YAP block -12.1, FBW7 activator -0.1, MITF inh 8.0 and GPR151 ag 1.6.
For Cc1cc(C)cc(C(=O)O/N=C(\N)c2ccc([N+](=O)[O-])cc2)c1 the results were TEAD-YAP block -0.7, FBW7 activator 0.0, MITF inh -3.9 and GPR151 ag -1.3.
`COc1ccccc1N1C(=O)c2ccc(C(=O)c3cccc([N+](=O)[O-])c3)cc2C1=O` gave TEAD-YAP block -1.0, FBW7 activator -0.1, MITF inh 3.4 and GPR151 ag 1.2.
For O=C(Cc1ccc(F)cc1)N1CCC(O)(c2ccccn2)CC1 the results were TEAD-YAP block -4.7, FBW7 activator 0.3, MITF inh 13.8, GPR151 ag 10.7*, GPR151 confirm 0.6 and GPR119 counter 13.1.
`O=C(Nc1ccc(Cl)c(Cl)c1)OCc1ccco1` gave TEAD-YAP block -15.1, FBW7 activator 0.0, MITF inh 3.7, GPR151 ag 6.0*, GPR151 confirm 0.9 and GPR119 counter -0.3.
Screening CCOC(=O)c1c(-c2ccccc2)oc2ccc(OCc3ccc(C(=O)OC)cc3)cc12 returned TEAD-YAP block -2.0, FBW7 activator 0.0, MITF inh -2.7, GPR151 ag 11.9*, GPR151 confirm 0.3 and GPR119 counter 17.9.
`Cc1cc(N/C=C\C(=O)c2cccs2)no1` gave TEAD-YAP block -43.5, FBW7 activator -0.1, MITF inh 4.8 and GPR151 ag -1.7.
For COc1ccc(OCC(O)CN2CCCCCC2)cc1 (stereo not drawn) the results were TEAD-YAP block -7.9, FBW7 activator 0.6, MITF inh 48.6 and GPR151 ag 0.3.
`CCOc1cc(/C=C2/C(=O)NN(c3cccc(C)c3)C2=O)cc([N+](=O)[O-])c1O` gave TEAD-YAP block 2.0, FBW7 activator 0.3, MITF inh 10.2, GPR151 ag 6.0*, GPR151 confirm 0.7 and GPR119 counter 0.8.
